Among all 310,000 compounds or so, about 18,000 (5.8%) were called active. About 22% were inconclusive and are not listed. The sample as a whole holds a higher share of actives than the screen did. Values without a mark were called inactive. Calls follow the shape of the dose curve; as a rule, active = well fitted inhibition curve with a large enough effect; inconclusive = small, poorly fitted or top-dose-only effect, or another doubt; inactive = no such curve, though single readings can be large or run the other way.
Assay: Primary qHTS for delayed death inhibitors of the malarial parasite plastid, 48 hour incubation
Conditions: P. falciparum luciferase growth in erythrocytes; series mostly up to 28.7 µM; activity change, negative = inhibition: at the top concentration
Procedure, shortened: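 Luciferase-expressing parasites in RBCs, 2% Hct / 0.1% parasitemia final; RPMI 1640 + 0.5% Albumax; 37 C, 5% CO2, one generation; luminescence read-out, lower signal = inhibition.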
% is scaled to controls: 0 for no effect and ±100 for the full control effect; potency is read from the fitted curve at half-maximal effect.

Compound	activity change, negative = inhibition	Potency
CC(C)(C)c1ccc(C(CC(=O)O)NS(=O)(=O)Cc2ccccc2)cc1 (stereo not drawn)	20.6%	
CCCNC(=O)CCc1c(C)nc2c(c(C)nn2-c2ccccc2)c1C	-29.5%	
CCCCCCCCn1c2c(c(=N)c3c1CCC3)CCCC2		0.262 µM (active)
COc1ccc(C(=O)OCC(=O)c2ccc(Cl)s2)c(OC)c1OC	9.16%	
CC(=O)c1ccccc1NC(=O)C1CC(=O)N(c2ccc3c(c2)OCCO3)C1 (stereo not drawn)	-4.46%	
CN(c1ccccc1)S(=O)(=O)c1cccc(C(=O)NNC(=O)c2ccncc2)c1	-4.87%	
Cc1ccc(C(=O)CNc2ccc(F)cc2)cc1	-7.87%	
Cc1nnc(SCC(=O)NCCOc2ccc(Cl)cc2)n1-c1ccccc1	-17.2%	
COCc1ccc(CN2CCC(Oc3ccc(C(=O)NCc4ccccn4)cc3)CC2)o1	-17.3%	
Cc1c(-c2nn(C)c(=O)c3ccccc23)oc2ccc(F)cc2c1=O		2.62 µM (active)
CSc1ccc(S(=O)(=O)N2CCC(C(=O)NCc3ccncc3)CC2)cc1	73.5%	
O=C(CCl)Nc1cccc(CP(=O)(c2ccccc2)c2ccccc2)c1		10.4 µM (active)
CC(=O)N1CCN(CC(c2ccccc2)c2ccccc2)CC1	-29%	
COc1cc(C(=O)OCC(=O)NC(C)CCc2ccccc2)cc(OC)c1OC (stereo not drawn)	-10.2%	
Cc1c(Cl)cccc1NC(=S)N(Cc1ccccc1)Cc1cccnc1		10.4 µM (active)
Cc1nn(C(C)C(=O)NCCC2=CCCCC2)c(=O)c2nn(-c3ccccc3)c(C)c12 (stereo not drawn)	-12.9%	
COCCn1c(SCC(=O)Nc2cc(Cl)ccc2OC)nc2c(c1=O)SC(C)C2 (stereo not drawn)		8.28 µM (active)
COc1cc(CN2CCCN(C)CC2)c([N+](=O)[O-])cc1OC	45%	
COc1ccc(Nc2ncnc3sc(-c4ccccc4)cc23)c(OC)c1	-11%	
CC(C)c1ccc(NC(=O)Cn2ncc3ccccc32)cc1	87.8%	
CCn1cc(C(=O)NCCC(=O)NCCO)c(=O)c2cc3c(cc21)OCO3	16.2%	
CCCN(CC(=O)Nc1ccccc1C)C(=O)c1cc(=O)[nH]c2ccccc12	17.1%	
CCCOc1ccc(C(=O)C(CCC(CNCC)C(=O)c2ccc(OCCC)cc2)CNCC)cc1 (stereo not drawn)		1.85 µM (active)
NC(=O)c1ccccc1NC(=O)c1ccccc1F	49.4%	
Cc1cc(C)cc(OCc2nnc(SCC(=O)OC3CCCCC3)o2)c1	12.6%	
CN(C)CCNC(=O)c1[nH]nc2c1CCc1ccccc1-2	44.2%	

Compound	activity change, negative = inhibition	Potency
C=CCOc1cccc(CNCc2cccnc2)c1	8.42%	
c1ccc2c(NCC3CCCO3)nc(-c3ccncc3)nc2c1 (stereo not drawn)		13.1 µM (active)
CSc1ccccc1-c1nnc(-c2ccc(Cl)cc2)o1	57.1%	
CCOc1ccc2c(c1)c(=O)c(S(=O)(=O)c1ccc(C)cc1)cn2CC	3.55%	
CC(C)(C)c1ccc(S(=O)(=O)N2CCN(C(=O)c3ccc4c(c3)C(=O)N(Cc3ccncc3)C4=O)CC2)cc1	-2.86%	
COc1ccc(N2CCN(C(=O)CCNC(=O)c3ccc(Br)cc3)CC2)cc1	-16.9%	
COCCNC(=O)c1ccc(-n2c(SCc3cccnc3)nc3ccccc3c2=O)cc1	11.7%	
CC(=O)NCCC(=O)Nc1cc(S(=O)(=O)N2CCCCC2)ccc1Oc1cccc(C)c1	28%	
CCCOc1ccc(C(=O)NCCc2ccccc2)cc1	252%	
Cc1cc(CN(C)C(=O)c2cc(COc3ccc(C)c(C)c3)on2)n[nH]1	213%	
CC(=O)c1ccc(NC(=O)Cn2c(=O)oc3ccccc32)cc1	0.659%	
O=C(Nc1ccc(NC(=O)c2cccs2)cn1)c1ccco1	281%	
CC[C@H]1CN2CCc3cc(OC)c(OC)cc3[C@@H]2C[C@@H]1C[C@H]1NCCc2cc(OC)c(OC)cc21		0.0828 µM (active)
Cc1ccc(Cn2nnc3c(=O)n(CC(=O)N4CCCCC4)cnc32)cc1	46.2%	
COc1ccc(CNC(=O)C(=O)N2CCC3(CC2)OCCN3S(=O)(=O)c2ccc(C)cc2)cc1	5.34%	
COc1ccc(C(=O)/C=C/c2cccnc2)c(OC)c1		11.7 µM (active)
Cc1ccc(Cc2cnc(NC(=O)/C(C#N)=C/c3ccc(-c4cccc([N+](=O)[O-])c4)o3)s2)cc1	31.9%	
COc1ccccc1OC(C)C(=O)Nc1ccc(S(=O)(=O)Nc2nccs2)cc1 (stereo not drawn)	-1.18%	
CCC(=O)Nc1nnc(S(=O)(=O)N2CCCc3ccccc32)s1	30.3%	
C/C(CC(=O)Nc1ccc(N(C)C)cc1)=N\NC(=O)c1ccccc1F	139%	
CCc1cccc(NC(=O)COC(=O)C2CCN(c3ccc(C(F)(F)F)cn3)CC2)c1	52.4%	
Cn1c(SCC(=O)N2CCCCC2)nc2c(c1=O)SCC2	-1.34%	
CCOc1ccc(NC(=S)N2CCC(NC(=O)c3ccccc3)CC2)cc1	25.8%	
Cc1nc2ccccc2n1CC(O)c1ccccc1 (stereo not drawn)	0.0018%	
O=C(CSc1nnc(-c2ccco2)n1CC1CCCO1)c1ccccc1 (stereo not drawn)	15.4%	
CCOC(=O)C1CCN(S(=O)(=O)c2c(C)noc2C)CC1	24.2%	

Compound	activity change, negative = inhibition	Potency
O=C(Cn1c(=O)n(Cc2ccco2)c(=O)c2ccccc21)NCC1CCCO1 (stereo not drawn)	0.136%	
CCOCCCn1c(SCC(=O)Nc2cc(OC)ccc2OC)nc2ccccc2c1=O		5.86 µM (active)
O=C(Nc1cccc(F)c1)[C@@H]1CCCN1	-9.54%	
C/C(=N\NC(=O)c1ccccc1F)c1ccccn1	-28%	
CCN(CC)CCC(c1ccc2c(c1)OCO2)c1c(OC)cc(OC)c2c(-c3ccccc3)cc(=O)oc12 (stereo not drawn)		9.28 µM (active)
COC(=O)C1(C)NC(c2ccccc2OC)C2C(=O)N(c3ccccc3)C(=O)C21 (stereo not drawn)	-7.51%	
COc1ccc(S(=O)(=O)NC(C)c2ccccc2)cc1C(=O)N1CCCCC1 (stereo not drawn)	-18.6%	
O=[N+]([O-])c1ccc(C=Nc2ccc(Cl)cc2Cl)s1		10.4 µM (active)
COc1cccc(CNC(=O)c2cccnc2Sc2ccc(Cl)cc2)c1	-4.1%	
N#Cc1c(NC(=O)CCCN2C(=O)c3ccccc3C2=O)oc(-c2ccccc2)c1-c1ccccc1	11.4%	
COCCNC(=O)C(c1ccc(C)o1)N(Cc1ccccc1)C(=O)Cn1nnc2ccccc21 (stereo not drawn)	-22.6%	
CCCc1cc(-c2n[nH]c(=S)n2CC)c2ccccc2n1		1.31 µM (active)
Cc1c(CCC(=O)N[C@@H](CC(C)C)C(=O)O)c(=O)oc2c(C)c3oc4c(c3cc12)CCCC4		2.33 µM (active)
Cc1cccc(OCCC(=O)OCc2csc(CC(=O)Nc3ccccc3C)n2)c1	-15.4%	
COc1ccc(N2CCN(C(c3cc4ccc(C)cc4[nH]c3=O)c3nnnn3C3CCCC3)CC2)cc1 (stereo not drawn)		1.85 µM (active)
Cc1ccc2nc(SCC(=O)NC3CCCC3)[nH]c2c1	22.6%	
Cc1cc2oc(=O)cc(CN3CCN(S(=O)(=O)c4cccs4)CC3)c2cc1C(C)C		10.4 µM (active)
CCN(CC)S(=O)(=O)c1ccc(-c2cn3ccc(C)cc3n2)cc1	171%	
CC[n+]1c(C)n(-c2ccccc2)c2ccc(NC(C)=O)cc21		4.65 µM (active)
CCn1nc(C)c(CNC(=O)C2CCC(=O)N(Cc3cccc(F)c3)C2)c1C (stereo not drawn)	30.1%	
Cn1nnnc1SCC(=O)Nc1nc2ccccc2s1	43.6%	
CCOc1ccc(NC(=O)CCC(=O)NNC(=O)NC2CCCCC2)cc1	-21.8%	
CN(Cc1ccccc1)C(=O)CSc1nc2ccccc2[nH]1	15%	
CC(C)(C)n1nnnc1C(c1ccc2ncccc2c1)N1CCSCC1 (stereo not drawn)		9.28 µM (active)
CCCCc1nc2ccccc2c(NC(=O)CN2CCN(C)CC2)c1CCC	-17.8%	
O=C(Nc1ccc(S(=O)(=O)NCC2CCCO2)cc1)c1ccc(F)cc1 (stereo not drawn)	-4.09%	

Compound	activity change, negative = inhibition	Potency
Cc1cc(Cl)ccc1OCCCC(=O)Nc1cccc(-n2cnnn2)c1	-3.27%	
S=C(NCCc1ccccc1)N1CCn2cccc2C1c1ccncc1 (stereo not drawn)		10.4 µM (active)
CCOc1ccc(CNC(=O)CCC(=O)N2CCSc3ccccc32)cc1	10.3%	
O=C(NCCNc1ccccc1[N+](=O)[O-])c1ccccc1F	192%	
CNC(=O)c1ccc(NC(=O)c2cccc(C(F)(F)F)c2)cc1	-18.5%	
COc1ccc(-c2cc(=O)oc3cc(OCC(=O)N[C@@H](Cc4c[nH]c5ccccc45)C(=O)O)ccc23)cc1	2.65%	
CCC(=O)Nc1ccc(-c2ccc(N3CCCCC3)nn2)cc1	-19.4%	
O=C(Cc1ccccc1Cl)N1CCN(c2ccccn2)CC1	2.94%	
CCn1cc(C(=O)N[C@@H](C)C(=O)NCCO)c(=O)c2cc3c(cc21)OCO3	20.8%	
CCN1C(=O)c2cccc3c(S(=O)(=O)Nc4ccccc4O)ccc1c23	-15.4%	
CCCCc1nc2cc(C(=O)N3CCCCC3CCO)ccc2o1 (stereo not drawn)	30.8%	
C=CCn1c(C)cc(C(=O)CN2C(=O)c3ccccc3C2=O)c1C	3.02%	
COC(=O)C[n+]1cccc2ccccc21	-26.9%	
Cc1ccc(S(=O)(=O)N2CCC3(CC2)OCCO3)c(C)c1	-0.438%	
Cc1ccc(-c2nn(-c3ccc(F)cc3)cc2C(=O)NCC(c2cccs2)N2CCOCC2)cc1 (stereo not drawn)		10.4 µM (active)
Cc1cc(SCc2c(F)cccc2Cl)nc(=O)[nH]1	-16.1%	
CCc1ccc(NC(=O)Cn2nnc(C(=O)NCc3ccc4c(c3)OCO4)c2N)cc1	26.2%	
CCOc1ccc(S(=O)(=O)N(CC(=O)NCC(F)(F)F)Cc2ccco2)cc1	-9.02%	
COc1cc([N+](=O)[O-])ccc1NC(=O)COC(=O)CCOc1ccc(C)cc1	-17.7%	
CC(=O)NC(Cc1c[nH]c2ccccc12)C(=O)NCCc1ccccc1 (stereo not drawn)	-4.66%	
O=C(Nc1ccon1)c1sc2ccccc2c1Cl	21.9%	
CC(Oc1cc2oc(=O)c3c(c2cc1Cl)CCCC3)C(=O)NCc1ccncc1 (stereo not drawn)	15%	
Cc1nn(-c2ccccc2)c2sc(C(=O)N(Cc3ccco3)C(C)C(=O)NC(C)(C)C)cc12 (stereo not drawn)		11.7 µM (active)
COc1ccc(Br)cc1/C=N/NC(=O)c1cccc(S(=O)(=O)N2CCOCC2)c1	11.9% [at 5.75 µM]	
Cn1c(-c2ccc(C(F)(F)F)cc2)cc2onc(-c3ccccc3)c2c1=O	178%	

Source: PubChem BioAssay AID504832 (National Center for Advancing Translational Sciences (NCATS), 2011)
